# Measurements taken from PubChem BioAssay (NCATS).
# Inconclusive results are not listed. Active and inactive are the calls of the source. Unless noted, the call rests on the fitted dose curve; in most records, active means well fitted curve in the direction sought with a large enough effect; inconclusive means small, poorly fitted or top-dose-only effect, or another doubt; inactive means no such curve, though single readings can be large; an effect the other way counts as inactive or inconclusive.
# Columns and labels:
# [1] = Confirmation and Secondary Assay for Modulators of Hemoglobin Beta Chain Splicing at IVS2 654 locus (AID 910);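 further: HeLa cells stably carrying EGFP split by mutant beta-globin IVS2-654 intron; per-well total GFP intensity by laser scanning cytometry after 2-day treatment; % of control where 0% means no effect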
# How it was run: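 Readout: per-well total peak green fluorescence (488 nm ex, 500–520 nm em) from objects 5–250 µm, reflecting correct splicing of an EGFP-654 reporter. Compounds were applied for 2 days at 37 °C to overnight-plated HeLa EGFP-654 cells; controls were DMSO and 500 nM IVS2-654 PNA.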
# [2] = Confirmation and Secondary Assay for Modulators of Hemoglobin Beta Chain Splicing at IVS2 705 locus (AID 930);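 further: HeLa cells stably expressing the EGFP-705 splicing reporter; GFP fluorescence per well restored by corrected splicing of the IVS2-705 intron in EGFP; % of control where 0% means no effect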
# How it was run: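 First, HeLa EGFP-705 cells are seeded at 500/well in Optimem with 2% FCS and left overnight. Next, compound or DMSO is added for 2 days. Finally wells are laser-scanned and total peak GFP intensity scored.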
# [3] = qHTS Assay for Lipid Storage Modulators (AID 1519; calls by dose curve; further: potency means the concentration at half of the fitted maximal effect; on activity change, negative = inhibition: on the % scale 0 is the no-effect control and ±100 the full control effect); settings: Drosophila S3 cells, BODIPY lipid droplet/cell ratio, laser cytometry, cells loaded with oleic acid
# How it was run: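 Cells seeded at 5,000 per well were treated with compounds over a concentration series and loaded with oleic acid (400 uM, as added). Lipid droplet fluorescence (488 nm excitation, 500-530 nm channel) was read by laser-scanning cytometry and normalized to 20 uM Triacsin C.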
# [4] = molecular target: Cytochrome P450 3A4 (Homo sapiens) (UniProt P08684); assay: qHTS Assay for Inhibitors and Substrates of Cytochrome P450 3A4 (AID 884); further: nearly all actives have a fitted effect of over 50% in size; further: potency means the concentration at half of the fitted maximal effect; on activity change, negative = inhibition: on the % scale 0 is the no-effect control and ±100 the full control effect
# How it was run: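 20 nM human CYP3A4 with 25 uM Luciferin-PPXE (at KM) in 200 mM KPO4, preincubated 10 min with compound; NADPH regeneration started a 60 min RT reaction. Luciferin detected by luminescence, normalized to 57 uM ketoconazole as full inhibition.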
# [5] = molecular target: Alpha-galactosidase (Coffea arabica) (UniProt Q42656); assay: Counterscreen for Glucocerebrosidase Inhibitors: qHTS Assay for Coffee Bean alpha-Galactosidase at pH 5.9 (AID 998);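 further: plate controls were uninhibited enzyme for no effect and no-enzyme basal signal for full effect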
# How it was run: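 Compounds were titrated from 0.7 nM to 77 uM against green coffee bean alpha-galactosidase (2 nM) using 80 uM fluorogenic 4-methylumbelliferyl substrate. After 20 min at room temperature, reactions were stopped at pH 10 and read by fluorescence.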
# [6] = Confirmatory qHTS to identify inhibitors of SARS-CoV-2 cell entry (AID 1645844; calls by dose curve; further: nearly all actives have a fitted effect of over 45% in size; further: potency means the concentration at half of the fitted maximal effect)
# How it was run: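 Luminescence from a luciferase reporter, read 48 hr after pseudotyped-particle addition, gives entry signal, normalised to spike-bearing PP wells and bald PP lacking fusion protein wells. Cells are Expi293F stably expressing human ACE2, compound-pretreated 1 hr.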
# [7] = molecular target: Cytochrome P450 3A4 (Homo sapiens) (UniProt P08684); assay: qHTS Assay for Activators of Cytochrome P450 3A4 (AID 885); further: nearly all actives have a fitted effect of over 65% in size
# How it was run: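 Human CYP3A4 (20 nM) with Luciferin-PPXE at 25 uM (its KM) in 200 mM KPO4; 10 min compound preincubation, then NADPH regeneration and 60 min reaction at RT. Luciferin read by luminescence; normalized to 57 uM ketoconazole full inhibition.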
# [8] = molecular target: Cytochrome P450 2D6 (Homo sapiens) (UniProt P10635); assay: Cytochrome P450 family 2 subfamily D member 6 (CYP2D6) small molecule antagonists: luciferase biochemical (cell-free) qHTS assay (AID 1645840; active means well fitted curve in the direction sought with a large enough effect in the repeat runs; an effect the other way counts as inactive or inconclusive; further: nearly all actives have a fitted effect of over 55% in size; further: potency means the concentration at half of the fitted maximal effect; on activity change, negative = inhibition: on the % scale 0 is the no-effect control and ±100 the full control effect)
# How it was run: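 P450-Glo luminescent screen: recombinant CYP2D6 enzyme–proluciferin substrate mix preincubated with compound 10 min at room temperature, then NADPH regeneration added for 1 h at room temperature. Detection reagent added for 20 min; luciferin light read as relative luminescence units.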
# [9] = molecular target: Glutathione peroxidase 1 (Homo sapiens) (UniProt P07203); assay: Primary qHTS Assay for Inhibitors of Recombinant Selenoprotein Glutathione Peroxidase 1 (GPX1) (AID 1845191); further: on the % scale 0 is the no-effect control and ±100 the full control effect; nearly all actives have a fitted effect of over 65% in size
# How it was run: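 10 nM GPX1 + cpd, 30 min RT; start w/ 1 mM GSH, 0.5 mM cumene hydroperoxide, 0.5 mM NADPH, 100 nM GR, 0.01% BSA; buffer 50 mM Tris-HCl pH 7.5, 2 mM EDTA, 150 mM NaCl; Fl 340/450, 0 & 15 min.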
# [10] = Cytotoxicity counterscreen for inhibitors of SARS-CoV-2 cell entry (AID 1645845; calls by dose curve; further: potency means the concentration at half of the fitted maximal effect; nearly all actives have a fitted effect of over 50% in size); settings: outcome: dose series up to 57.1 µM unless noted
# How it was run: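 48 h compound treatment (after 1 h preincubation), HEK293-ACE2 cells, 37 C/5% CO2; ATP luminescence endpoint; normalized to cell wells and media blanks.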
# [11] = VSVG counterscreen qHTS to identify inhibitors of SARS-CoV-2 cell entry (AID 1645847; calls by dose curve; further: potency means the concentration at half of the fitted maximal effect; nearly all actives have a fitted effect of over 65% in size)
# How it was run: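 HEK293-ACE2 cells (Expi293F, human ACE2) pretreated 1 h with compound, then infected with MLV-based VSV-G pseudotyped particles for 48 h at 37 C; luciferase luminescence normalized to VSV-G PP and bald PP wells.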
# [12] = Primary qHTS to identify inhibitors of SARS-CoV-2 cell entry (AID 1645846; calls by dose curve; further: nearly all actives have a fitted effect of over 45% in size); settings: SARS-CoV-2 pseudovirus cell entry assay, luminescence; activity change, negative = inhibition: at 57.1 µM (top of the series) unless noted
# How it was run: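 HEK293 cells stably expressing human ACE2, pre-treated 1 h with compound, then infected with MLV particles pseudotyped with Wuhan-Hu-1 spike (C-terminal 19-aa truncation). Luciferase luminescence after 48 h at 37 °C, normalised to spike PP and bald PP.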
# [13] = measured here: cell count channel max response
# [14] = measured here: lipid channel max response
# Cytochrome P450 2D6 (Homo sapiens), sequence (P10635 whole entry, looked up): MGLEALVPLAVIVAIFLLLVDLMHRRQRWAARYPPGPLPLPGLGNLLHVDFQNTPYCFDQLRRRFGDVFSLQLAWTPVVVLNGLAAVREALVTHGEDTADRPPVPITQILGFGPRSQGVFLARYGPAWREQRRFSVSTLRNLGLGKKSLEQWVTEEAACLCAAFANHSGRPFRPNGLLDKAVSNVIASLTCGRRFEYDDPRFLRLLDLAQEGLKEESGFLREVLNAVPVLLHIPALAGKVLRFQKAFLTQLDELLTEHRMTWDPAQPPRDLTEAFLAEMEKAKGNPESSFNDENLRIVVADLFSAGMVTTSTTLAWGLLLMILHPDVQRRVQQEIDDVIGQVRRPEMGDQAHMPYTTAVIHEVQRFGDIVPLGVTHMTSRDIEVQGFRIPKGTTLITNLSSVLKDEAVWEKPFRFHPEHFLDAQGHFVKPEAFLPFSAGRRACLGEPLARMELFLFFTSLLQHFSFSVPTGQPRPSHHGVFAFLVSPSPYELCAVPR
# Cytochrome P450 3A4 (Homo sapiens), sequence (P08684 whole entry, looked up): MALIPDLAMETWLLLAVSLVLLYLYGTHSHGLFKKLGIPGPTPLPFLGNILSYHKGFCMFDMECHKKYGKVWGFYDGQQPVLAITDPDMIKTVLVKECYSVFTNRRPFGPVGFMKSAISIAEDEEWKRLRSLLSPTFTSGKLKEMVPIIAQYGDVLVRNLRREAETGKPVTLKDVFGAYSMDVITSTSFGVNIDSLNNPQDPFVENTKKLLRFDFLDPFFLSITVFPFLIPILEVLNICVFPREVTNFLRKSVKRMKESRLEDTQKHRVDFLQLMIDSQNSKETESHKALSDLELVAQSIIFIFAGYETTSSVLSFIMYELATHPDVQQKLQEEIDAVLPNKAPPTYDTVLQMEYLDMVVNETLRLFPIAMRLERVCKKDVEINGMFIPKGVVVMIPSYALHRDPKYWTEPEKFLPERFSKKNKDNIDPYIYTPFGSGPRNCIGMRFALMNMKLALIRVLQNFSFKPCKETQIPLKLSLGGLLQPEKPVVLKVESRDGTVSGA
# Alpha-galactosidase (Coffea arabica), sequence (Q42656 whole entry, looked up): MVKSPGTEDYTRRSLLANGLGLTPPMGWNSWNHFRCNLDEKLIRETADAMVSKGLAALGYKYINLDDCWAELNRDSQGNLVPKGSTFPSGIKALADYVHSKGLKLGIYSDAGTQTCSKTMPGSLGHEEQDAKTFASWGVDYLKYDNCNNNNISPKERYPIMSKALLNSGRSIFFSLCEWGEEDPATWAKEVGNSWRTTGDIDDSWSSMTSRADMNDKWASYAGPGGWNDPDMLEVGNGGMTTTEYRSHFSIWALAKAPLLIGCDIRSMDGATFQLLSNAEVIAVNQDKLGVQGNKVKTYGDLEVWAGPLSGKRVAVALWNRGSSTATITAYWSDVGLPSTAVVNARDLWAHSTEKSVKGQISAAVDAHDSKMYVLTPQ
# Glutathione peroxidase 1 (Homo sapiens), sequence (P07203 whole entry, looked up): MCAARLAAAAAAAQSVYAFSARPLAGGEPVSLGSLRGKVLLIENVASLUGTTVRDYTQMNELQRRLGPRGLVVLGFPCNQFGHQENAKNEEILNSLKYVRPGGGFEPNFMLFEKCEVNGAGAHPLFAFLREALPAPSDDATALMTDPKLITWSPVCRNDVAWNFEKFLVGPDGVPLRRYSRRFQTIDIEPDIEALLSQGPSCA
smiles,measurement,setting,value
COc1cc2c(cc1OC)[C@@H]1C(=O)c3ccc4oc(C(C)C)cc4c3OC1CO2 (stereo partly specified),Potency,[1],inactive
same,Potency,[2],inactive
same,Potency,[3],2510 nM (active)
same,max response,[3]; [13],-28.2%
same,max response,[3]; [14],-80.9%
CCC(C)C(=O)O[C@@H]1C[C@@]2(C)C(c3ccoc3)OC(=O)CC23OC2(C)O[C@@]14[C@@]1(C)C(CC(=O)OC)C5(C)CC1(O)C(O)(C5OC(=O)C1(C)OC1C)C(OC(C)=O)[C@@]34O2 (stereo partly specified),Potency,[4],1000 nM (active)
same,Potency,[1],inactive
same,Potency,[2],inactive
same,"activity change, negative = inhibition",[3]; at 57.5 µM (top of the series),5.34% (inactive)
same,max response,[3]; [13],-2.48%
same,max response,[3]; [14],2.6%
NC(N)=NN=Cc1c(Cl)cccc1Cl,outcome,[5],inactive
same,"activity change, negative = inhibition",[3]; at 25.7 µM (top of the series),-2.38% (inactive)
same,max response,[3]; [13],-4.82%
same,max response,[3]; [14],-7.49%
Cc1nnc(C[C@@H]2C=C(c3ccc(Cl)cc3)c3ccccc3-n3c(C)nnc32)o1,Potency,[6],inactive
CC(=O)OC1C2C(OC(=O)Cc3ccccc3)C(C)CC2(OC(C)=O)C(=O)/C(C)=C/C2C(CC[C@@]13CO3)C2(C)C (stereo partly specified),Potency,[1],inactive
same,"activity change, negative = inhibition",[3]; at 57.5 µM (top of the series),-0.982% (inactive)
same,max response,[3]; [13],-2.07%
same,max response,[3]; [14],-2.51%
CCN1C[C@@]2(C)CC[C@@H](OC)[C@@]34C2C(O)[C@@]2(OCO[C@]25CC(OC)C2C[C@@]3(O)C5C2O)C14 (stereo partly specified),Potency,[1],inactive
same,Potency,[2],inactive
same,"activity change, negative = inhibition",[3]; at 57.5 µM (top of the series),2.86% (inactive)
same,max response,[3]; [13],1.33%
same,max response,[3]; [14],4.66%
CC(=O)OC1CC[C@@]2(C)C3CC[C@]4(C)C(=O)CCC4C3CC[C@H]2C1 (stereo partly specified),Potency,[4],inactive
same,Potency,[1],inactive
same,"activity change, negative = inhibition",[3]; at 57.5 µM (top of the series),-0.903% (inactive)
same,max response,[3]; [13],-8.94%
same,max response,[3]; [14],-14.8%
C[C@@]12CCC(O)C[C@H]1CCC1C2CC[C@]2(C)C(=O)CCC12 (stereo partly specified),Potency,[7],inactive
same,Potency,[1],inactive
same,"activity change, negative = inhibition",[3]; at 57.5 µM (top of the series),1.65% (inactive)
same,max response,[3]; [13],7%
same,max response,[3]; [14],9.46%
CC[C@]1(O)CC2CN(CCc3c([nH]c4ccccc34)[C@@](C(=O)OC)(c3cc4c(cc3OC)N(C)[C@H]3[C@@](O)(C(=O)OC)[C@H](OC(C)=O)[C@]5(CC)C=CCN6CC[C@]43[C@@H]65)C2)C1 (stereo partly specified),Potency,[6],4.3 nM (active)
CC1CC[C@@]2(OC1)OC1C(O)C3C4CC[C@H]5CC(O[C@@H]6O[C@@H](CO)[C@H](OC7OC(CO)C(O)C(OC8OCC(O)C(O)[C@H]8O)[C@@H]7O[C@@H]7OC(CO)[C@H](O)[C@@H](O[C@@H]8OC(CO)C(O)C(O)C8O)C7O)C(O)C6O)C(O)C[C@]5(C)C4CC[C@]3(C)C1C2C (stereo partly specified),Potency,[7],inactive
same,Potency,[1],inactive
same,Potency,[2],inactive
same,"activity change, negative = inhibition",[3]; at 57.5 µM (top of the series),-0.601% (inactive)
same,max response,[3]; [13],-28.8%
same,max response,[3]; [14],-26%
CCN1CCN(C(c2ccc(Cl)cc2)c2ccc(Cl)cc2)CC1,Potency,[8],952 nM (active)
same,Potency,[9],inactive
O=C(NC(=O)c1ccccc1Cl)Nc1ccc(OC(F)(F)F)cc1,Potency,[4],inactive
same,Potency,[1],inactive
same,Potency,[2],inactive
same,"activity change, negative = inhibition",[3]; at 57.5 µM (top of the series),8.39% (inactive)
same,max response,[3]; [13],0.34%
same,max response,[3]; [14],9.8%
CC1CC(O)[C@]2(O)[C@]13CC(=O)OC[C@@]2(C)[C@@](C)(O)C(=O)C3 (stereo partly specified),Potency,[1],inactive
same,Potency,[2],inactive
same,"activity change, negative = inhibition",[3]; at 57.5 µM (top of the series),1.46% (inactive)
same,max response,[3]; [13],13.4%
same,max response,[3]; [14],16.3%
CN(C)[C@@H]1C(=O)C(C(N)=O)C(=O)[C@@]2(O)C(=O)C3C(=O)c4c(O)ccc(Cl)c4[C@@](C)(O)C3C[C@@H]12 (stereo partly specified),Potency,[8],inactive
CCN(CC)N(O)N=O,Potency,[8],inactive
CC(=O)OC1CC2C(C)(C)C(O)C=C[C@@]2(C)C2CC[C@]3(C)C(=CC(=O)OC3c3ccoc3)[C@]12C (stereo partly specified),Potency,[1],inactive
same,Potency,[2],inactive
same,"activity change, negative = inhibition",[3]; at 57.5 µM (top of the series),6.31% (inactive)
same,max response,[3]; [13],-2.89%
same,max response,[3]; [14],6.06%
CCN=C1Nc2ccc(Cl)cc2C(C)(c2ccccc2)O1 (stereo unspecified),Potency,[8],10700 nM (active)
CC(C)c1cc(CNc2nc(Nc3cc(C4CC4)[nH]n3)cc(N3CCN(C)CC3)n2)on1,Potency,[6],215 nM (active)
same,Potency,[10],12600 nM (active)
same,Potency,[11],541 nM (active)
CC[C@]12C=CCN3CC[C@@]4(c5cc([C@@]6(C(=O)OC)C[C@H]7C[C@@H](C(C)(F)F)CN(Cc8c6[nH]c6ccccc86)C7)c(OC)cc5N(C)[C@H]4[C@@](O)(C(=O)OC)[C@@H]1OC(C)=O)[C@@H]32,Potency,[6],359 nM (active)
same,"activity change, negative = inhibition",[12],-76.7% [at 19 µM]
same,Potency,[11],127 nM (active)
CC#CC(=O)N1CC[C@@H](n2c(=O)n(-c3ccc(Oc4ccccc4)cc3)c3c(N)ncnc32)C1,Potency,[6],21500 nM (active)
same,"activity change, negative = inhibition",[12],-99%
